{"source": "PubChem BioAssay (NCI)", "note": "The panel holds about 79,000 compounds, 15% with a hit somewhere; the sample as a whole holds those more often. Unmarked numbers belong to inactive results. The source made the active and inactive calls. Cut-off read from the data, not from the text of the source: active = growth inhibition above about 70%; inactive = the rest.", "data": [{"test": "NCI Yeast Anticancer Drug Screen. Data for the rad50 strain (AID 155);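 note: 0% = growth of vehicle-only cultures of the same strain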", "settings": "S. cerevisiae rad50 strain growth inhibition; at 50.0 µM; hits give high values", "in_short": "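Readout: growth inhibition relative to vehicle-treated cultures. Compound exposure was carried out in a genetically defined yeast strain deficient in DNA damage repair.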", "values": [{"compound": "Cc1nc(N/N=C/c2ccccc2Cl)[nH]c(=O)c1CCO", "growth inhibition": "-18.9%"}, {"compound": "CSCCC(NC=O)C(=O)O", "note": "(stereo not given)", "growth inhibition": "-0.65%"}, {"compound": "S=C1CC(c2ccccc2)Sc2ccccc2N1", "note": "(stereo not given)", "growth inhibition": "-1.45%"}, {"compound": "C/C(=N/O)c1sc(-c2nc(C)c(/C(C)=N\\O)s2)nc1C", "growth inhibition": "-1.7%"}, {"compound": "CCCCCC1NC(C)(C)CO1", "note": "(stereo not given)", "growth inhibition": "1.25%"}, {"compound": "CCCC1SCC(C)(C)NC1=O", "note": "(stereo not given)", "growth inhibition": "4.85%"}, {"compound": "OC1C=COC2COC(c3ccccc3)OC12", "note": "(stereo not given)", "growth inhibition": "4.1%"}, {"compound": "CCCCCCCCSc1nc2ccc(N=Cc3ccccc3O)cc2s1", "growth inhibition": "75% (active)"}, {"compound": "COC1CCC2(C)C3CCC4C(=CCC5C(C)(C)C(=O)CCC45C)CC3(C)CCC2C1(C)C", "note": "(stereo not given)", "growth inhibition": "16.3%"}, {"compound": "CCOC(=O)CS(=O)(=O)C1CCCCC1c1cc(OC)c(OC)c(OC)c1", "note": "(stereo not given)", "growth inhibition": "3.25%"}, {"compound": "CN1CCN(C(=S)N(C(=O)c2ccc(Cl)cc2)C2CCCCC2)CC1", "growth inhibition": "-67%"}, {"compound": "COC(OC)c1cccc2c1C(=O)CCC1(O)c3ccccc3C1C2", "note": "(stereo not given)", "growth inhibition": "-8.55%"}, {"compound": "CC(=O)NC1C(=O)N(c2ccccc2)N=C1C", "note": "(stereo not given)", "growth inhibition": "15.6%"}, {"compound": "Fc1ccc(CSC(=S)Nc2ccc(I)cc2)cc1", "growth inhibition": "98.8% (active)"}, {"compound": "C/C(=C\\c1ccccc1)C(=O)c1ccccc1", "growth inhibition": "-0.45%"}, {"compound": "CC(C)(C)NC(=O)NCc1ccc(Cl)cc1", "growth inhibition": "-0.5%"}, {"compound": "CCC(=O)n1cc2ccc([N+](=O)[O-])cc2n1", "growth inhibition": "1.35%"}, {"compound": "CC(C)CCC[C@@H](C)[C@H]1CC[C@H]2[C@@H]3CC[C@H]4C[C@@H](CCC=C(c5cc(Cl)c(O)c(C(=O)O)c5)c5cc(Cl)c(O)c(C(=O)O)c5)CC[C@]4(C)[C@H]3CC[C@]12C", "growth inhibition": "15.3%"}, {"compound": "CCCCS(=O)(=O)CCCC", "growth inhibition": "18.5%"}, {"compound": "CN1C(c2ccccc2)=C(C#N)C(=O)CC(c2ccco2)N1C", "note": "(stereo not given)", "growth inhibition": "4.3%"}, {"compound": "COc1ccc(-c2nc(N)nc3c2CN(CCCC(=O)O)C3=O)cc1", "growth inhibition": "-4.65%"}, {"compound": "O=C(O)CCC(=O)Nc1cc(C(F)(F)F)ccc1Cl", "growth inhibition": "24.1%"}, {"compound": "C=C1OC(c2ccccc2NC)=NC12CCCCC2", "growth inhibition": "-11.6%"}, {"compound": "COc1cc(N=Nc2c(Cl)cc([N+](=O)[O-])cc2Cl)c(OC)cc1N=Nc1ccc(N)nc1N", "growth inhibition": "23.4%"}, {"compound": "CSC(=N\\N=C\\c1c(F)cccc1Cl)/N=C/N(C)C", "growth inhibition": "8.7%"}, {"compound": "CCCCCN1C(=O)N=NC1=S", "growth inhibition": "4.65%"}, {"compound": "COc1cc2c(c(OC)c1OC)-c1ccc(OC)c(=O)cc1[C@@H](NC(=O)c1ccccc1)CC2", "growth inhibition": "11.7%"}, {"compound": "C[N+]1(C)CC=C(N2CCOCC2)CC1", "growth inhibition": "-27.6%"}, {"compound": "CCCCC[N+](CCCCC)(CCCCC)CCCCC", "growth inhibition": "-10.8%"}, {"compound": "O=P(c1ccccc1)(c1ccccc1)C(O)c1ccc(F)cc1", "note": "(stereo not given)", "growth inhibition": "-11.6%"}, {"compound": "Nc1nc2[nH]c(=O)c(C(=O)O)nc2c(=O)[nH]1", "growth inhibition": "8.35%"}, {"compound": "COc1cc2nncc(SCc3ccc(Cl)cc3)c2cc1OC", "growth inhibition": "-1%"}, {"compound": "Cc1ccccc1-c1c2ccccc2cc2c1ccc1ccccc12", "growth inhibition": "12%"}, {"compound": "CCOC(=O)CC(C)C(C(=O)OCC)C(=O)OCC", "note": "(stereo not given)", "growth inhibition": "1.05%"}, {"compound": "CCCc1cc(=O)oc2c3c(c4c(c12)OC(C)(C)C=C4)OC(C)[C@H](C)[C@@H]3O", "note": "(stereo not given in full)", "growth inhibition": "14.4%"}, {"compound": "O=C(O)C12C3CCC(CC3)C1(C(=O)O)C1CCC2C1", "note": "(stereo not given)", "growth inhibition": "-57.6%"}, {"compound": "CNC(=O)OCc1c(COC(=O)NC)c(-c2ccc(F)cc2)n2c1CCC2", "growth inhibition": "23.8%"}, {"compound": "NNC(=O)c1oc2ccccc2c1CN(CCO)CCO", "growth inhibition": "3.75%"}, {"compound": "CC(=O)O[C@H]1CC[C@]2(C)C3CC[C@]4(C)C([C@H](C)CCCC(C)C)CCC4[C@]3(/C=N/O)n3c(=O)n(-c4ccccc4)c(=O)n3[C@]2(/C=N\\O)C1", "note": "(stereo not given in full)", "growth inhibition": "28%"}, {"compound": "CCOC(=O)Nc1ccccc1F", "growth inhibition": "4.4%"}]}, {"test": "NCI Yeast Anticancer Drug Screen. Data for the mec2-1 strain (AID 157)", "settings": "S. cerevisiae mec2-1 strain, at 50.0 µM, hits give high values", "in_short": "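Mutant yeast (mec2-1) grown with compound; growth inhibition relative to vehicle control reported.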", "values": [{"compound": "Cc1nc(N/N=C/c2ccccc2Cl)[nH]c(=O)c1CCO", "growth inhibition": "-2.8%"}, {"compound": "CSCCC(NC=O)C(=O)O", "note": "(stereo not given)", "growth inhibition": "-5.35%"}, {"compound": "S=C1CC(c2ccccc2)Sc2ccccc2N1", "note": "(stereo not given)", "growth inhibition": "1.85%"}, {"compound": "C/C(=N/O)c1sc(-c2nc(C)c(/C(C)=N\\O)s2)nc1C", "growth inhibition": "-19.3%"}, {"compound": "CCCCCC1NC(C)(C)CO1", "note": "(stereo not given)", "growth inhibition": "-2.95%"}, {"compound": "CCCC1SCC(C)(C)NC1=O", "note": "(stereo not given)", "growth inhibition": "3.25%"}, {"compound": "OC1C=COC2COC(c3ccccc3)OC12", "note": "(stereo not given)", "growth inhibition": "-8.95%"}, {"compound": "CCCCCCCCSc1nc2ccc(N=Cc3ccccc3O)cc2s1", "growth inhibition": "31.7%"}, {"compound": "COC1CCC2(C)C3CCC4C(=CCC5C(C)(C)C(=O)CCC45C)CC3(C)CCC2C1(C)C", "note": "(stereo not given)", "growth inhibition": "-11.3%"}, {"compound": "CCOC(=O)CS(=O)(=O)C1CCCCC1c1cc(OC)c(OC)c(OC)c1", "note": "(stereo not given)", "growth inhibition": "-3.2%"}, {"compound": "CN1CCN(C(=S)N(C(=O)c2ccc(Cl)cc2)C2CCCCC2)CC1", "growth inhibition": "-53.4%"}, {"compound": "COC(OC)c1cccc2c1C(=O)CCC1(O)c3ccccc3C1C2", "note": "(stereo not given)", "growth inhibition": "-6.65%"}, {"compound": "CC(=O)NC1C(=O)N(c2ccccc2)N=C1C", "note": "(stereo not given)", "growth inhibition": "-6.05%"}, {"compound": "Fc1ccc(CSC(=S)Nc2ccc(I)cc2)cc1", "growth inhibition": "99.2% (active)"}, {"compound": "C/C(=C\\c1ccccc1)C(=O)c1ccccc1", "growth inhibition": "3.85%"}, {"compound": "CC(C)(C)NC(=O)NCc1ccc(Cl)cc1", "growth inhibition": "-16.1%"}, {"compound": "CCC(=O)n1cc2ccc([N+](=O)[O-])cc2n1", "growth inhibition": "1.35%"}, {"compound": "CC(C)CCC[C@@H](C)[C@H]1CC[C@H]2[C@@H]3CC[C@H]4C[C@@H](CCC=C(c5cc(Cl)c(O)c(C(=O)O)c5)c5cc(Cl)c(O)c(C(=O)O)c5)CC[C@]4(C)[C@H]3CC[C@]12C", "growth inhibition": "8.35%"}, {"compound": "CCCCS(=O)(=O)CCCC", "growth inhibition": "0.9%"}, {"compound": "CN1C(c2ccccc2)=C(C#N)C(=O)CC(c2ccco2)N1C", "note": "(stereo not given)", "growth inhibition": "-4.4%"}, {"compound": "COc1ccc(-c2nc(N)nc3c2CN(CCCC(=O)O)C3=O)cc1", "growth inhibition": "30.3%"}, {"compound": "O=C(O)CCC(=O)Nc1cc(C(F)(F)F)ccc1Cl", "growth inhibition": "13.7%"}, {"compound": "C=C1OC(c2ccccc2NC)=NC12CCCCC2", "growth inhibition": "-51.5%"}, {"compound": "COc1cc(N=Nc2c(Cl)cc([N+](=O)[O-])cc2Cl)c(OC)cc1N=Nc1ccc(N)nc1N", "growth inhibition": "28%"}, {"compound": "CSC(=N\\N=C\\c1c(F)cccc1Cl)/N=C/N(C)C", "growth inhibition": "-4.1%"}, {"compound": "CCCCCN1C(=O)N=NC1=S", "growth inhibition": "8.15%"}, {"compound": "COc1cc2c(c(OC)c1OC)-c1ccc(OC)c(=O)cc1[C@@H](NC(=O)c1ccccc1)CC2", "growth inhibition": "7.15%"}, {"compound": "C[N+]1(C)CC=C(N2CCOCC2)CC1", "growth inhibition": "-25.1%"}, {"compound": "CCCCC[N+](CCCCC)(CCCCC)CCCCC", "growth inhibition": "-16.4%"}, {"compound": "O=P(c1ccccc1)(c1ccccc1)C(O)c1ccc(F)cc1", "note": "(stereo not given)", "growth inhibition": "-14.7%"}, {"compound": "Nc1nc2[nH]c(=O)c(C(=O)O)nc2c(=O)[nH]1", "growth inhibition": "-6.15%"}, {"compound": "COc1cc2nncc(SCc3ccc(Cl)cc3)c2cc1OC", "growth inhibition": "4.2%"}, {"compound": "Cc1ccccc1-c1c2ccccc2cc2c1ccc1ccccc12", "growth inhibition": "-21.7%"}, {"compound": "CCOC(=O)CC(C)C(C(=O)OCC)C(=O)OCC", "note": "(stereo not given)", "growth inhibition": "6.15%"}, {"compound": "CCCc1cc(=O)oc2c3c(c4c(c12)OC(C)(C)C=C4)OC(C)[C@H](C)[C@@H]3O", "note": "(stereo not given in full)", "growth inhibition": "11.4%"}, {"compound": "O=C(O)C12C3CCC(CC3)C1(C(=O)O)C1CCC2C1", "note": "(stereo not given)", "growth inhibition": "-12.4%"}, {"compound": "CNC(=O)OCc1c(COC(=O)NC)c(-c2ccc(F)cc2)n2c1CCC2", "growth inhibition": "12.7%"}, {"compound": "NNC(=O)c1oc2ccccc2c1CN(CCO)CCO", "growth inhibition": "-2.4%"}, {"compound": "CC(=O)O[C@H]1CC[C@]2(C)C3CC[C@]4(C)C([C@H](C)CCCC(C)C)CCC4[C@]3(/C=N/O)n3c(=O)n(-c4ccccc4)c(=O)n3[C@]2(/C=N\\O)C1", "note": "(stereo not given in full)", "growth inhibition": "35.2%"}, {"compound": "CCOC(=O)Nc1ccccc1F", "growth inhibition": "-16.1%"}]}]}
